# Results as given in PubChem BioAssay AID1117283 (Broad Institute, 2014).
# Entries with a potency or affinity are not part of this list. Activity calls are given as the source filed them.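 Rule for the calls: active = fluorescent signal decreased by at least 40%; inconclusive = no clear call, values can overlap the other calls; inactive = the rest, including activity opposite to the expected direction.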
# Experiment: inhibition of fibronectin matrix deposition – AH1F cells, Alexa488-fibronectin fluorescence, cherry-pick, set 2, dose response (AID 1117283);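 note: AH1F fibroblasts given Alexa488-labelled fibronectin at 24 nM final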
# Conditions: AH1F fibroblasts, overnight; series mostly up to 35 µM
row,SMILES,outcome
1,C[C@@H]1CN([C@@H](C)CO)C(=O)c2cccc(NC(=O)Nc3ccc(C(F)(F)F)cc3)c2O[C@@H]1CN(C)C(=O)Nc1cccc2ccccc12,inactive
2,C[C@H](O)C#Cc1ccc2c(c1)O[C@H](CN(C)C)[C@H](C)CN([C@@H](C)CO)S2(=O)=O,inactive
3,CN1c2ccc(-c3ccccc3)cc2[C@H]2[C@H](CCN2C(=O)CN2CCOCC2)[C@@H]1CO,inactive
4,Cc1ccc(S(=O)(=O)N2CC[C@@H]3[C@H]2c2cc(-c4cccc(C(=O)N(C)C)c4)ccc2N[C@@H]3CO)cc1,inactive
5,C[C@H](CO)N1C[C@H](C)[C@H](CN(C)C(=O)Nc2cccc3ccccc23)Oc2c(NC(=O)Nc3ccc(C(F)(F)F)cc3)cccc2C1=O,inactive
6,COc1cccc(S(=O)(=O)N2CC[C@@H]3[C@H]2c2cc(-c4ccc(C#N)cc4)ccc2N[C@@H]3CO)c1,inactive
7,COC(=O)C[C@@H]1CC[C@H]2[C@H](COc3ccc(NC(=O)Cc4cccs4)cc3C(=O)N2C)O1,inactive
8,C[C@@H]1CN([C@@H](C)CO)C(=O)c2cc(NC(=O)C3CCCCC3)ccc2O[C@H]1CN(C)Cc1ccc(-c2ccccc2)cc1,inactive
9,Cc1ccc(C(O)c2ncc(-c3cccc4ccccc34)[nH]2)cc1F (configuration not stated),inactive
10,COc1cccc(CN2CCN(C(=O)c3ccc(-c4ccccc4)cc3)CC2)c1OC,inactive
11,C[C@H](CO)N1C[C@H](C)[C@@H](CN(C)Cc2ccc(-c3ccccc3)cc2)Oc2ccc(NC(=O)C3CCCCC3)cc2C1=O,inactive
12,CCC(C)(C)NC(=O)C(OC(=O)c1ccco1)c1ccccc1OC (configuration not stated),inactive
13,C[C@H]1CN([C@@H](C)CO)C(=O)c2cc(-c3ccccc3)cnc2O[C@@H]1CN(C)C(=O)c1cccc(F)c1,inactive
14,Cc1ccn2cc(-c3ccc(NC(=O)c4ccco4)cc3)nc2c1,inactive
15,N#Cc1ccc(-c2ccc3c(c2)[C@@H]2[C@@H](CCN2S(=O)(=O)c2ccccc2F)[C@H](CO)N3)cc1,inactive
16,CN1c2ccc(-c3ccccc3)cc2[C@@H]2[C@@H](CCN2C(=O)CN2CCOCC2)[C@@H]1CO,inactive
17,O=C(Nc1ccccc1F)N1C[C@@H]2[C@H](c3ccccc31)[C@H](CO)N2C(=O)C1CCOCC1,inactive
18,Cc1ccc([N+](=O)[O-])cc1NC(=O)CN(C(=O)c1ccccc1Cl)C1CCCCC1,inactive
19,COc1cccc(-c2ccc3c(c2)[C@@H]2[C@@H](CCN2S(=O)(=O)c2cccc(OC)c2)[C@@H](CO)N3)c1,inactive

row,SMILES,outcome
1,CSc1ccccc1C(=O)C1CCCN(C(=O)CCc2cccnc2)C1 (configuration not stated),inactive
2,COC(=O)C[C@@H]1CC[C@@H]2[C@H](COc3ccc(NC(=O)Cc4cccs4)cc3C(=O)N2C)O1,inactive
3,CO[C@@H]1CN(C)C(=O)c2cc(NC(=O)Nc3ccc(Cl)c(Cl)c3)ccc2OC[C@H](C)NC[C@H]1C,inactive
4,COCC(=O)Nc1ccc2c(c1)C(=O)N(C)[C@@H]1CC[C@H](CC(=O)NCc3ccccc3Cl)O[C@@H]1CO2,inactive
5,N#C[C@H]1[C@@H](c2ccccc2C2=CCCCC2)[C@H](CO)N1S(=O)(=O)c1ccccc1,inactive
6,COc1ccccc1N(CC(=O)N(CC(C)C)CC(C)C)S(=O)(=O)c1cccs1,inactive
7,Cc1ccc(NC(=O)COC(=O)c2cc(Cl)ccc2[N+](=O)[O-])c(C)c1,inactive
8,Cc1cc(C)n2ncc(C(=O)NCc3ccc(Cl)cc3)c2n1,inactive
9,CO[C@@H]1CN(C)C(=O)c2ccc(NC(=O)c3ccc(-c4ccccc4)cc3)cc2OC[C@H](C)NC[C@@H]1C,inactive
10,O=C(Nc1cc(Sc2nc3ccccc3s2)cc([N+](=O)[O-])c1)c1ccccc1F,inactive
11,C[C@@H]1CN([C@H](C)CO)C(=O)c2cc(-c3ccccc3)cnc2O[C@@H]1CN(C)Cc1ccccc1,inactive
12,Cc1c(NC(=O)c2ccc3nsnc3c2)cccc1[N+](=O)[O-],inactive
13,Cc1cccc(N2CCN(S(=O)(=O)c3cn(C)cn3)CC2)c1C,inactive
14,O=S(=O)(c1ccccc1F)N1CC[C@@H]2[C@H](CO)Nc3ccc(-c4cccc(F)c4)cc3[C@@H]21,inactive
15,C[C@@H]1CN([C@@H](C)CO)C(=O)c2cc(-c3ccccc3)cnc2O[C@@H]1CN(C)Cc1ccccc1,inactive
16,C[C@H]1CN([C@@H](C)CO)C(=O)c2cccc(NC(=O)Nc3ccc(C(F)(F)F)cc3)c2O[C@@H]1CN(C)C(=O)Nc1cccc2ccccc12,inactive
17,OC(CNC1CCCc2ccccc21)COc1c(Cl)cccc1Cl (configuration not stated),inactive
18,CN(C)C(=O)c1ccc(-c2ccc3c(c2)[C@H]2[C@H](CCN2C(=O)c2ccc(F)cc2)[C@@H](CO)N3C)cc1,inactive
